Source: PubChem BioAssay (National Center for Advancing Translational Sciences (NCATS))
An excerpt weighted towards active compounds, which were near 5.7% of everything screened.
PI5P4Ka inh: inhibitors of human PI5P4K alpha; PI5P4Kalpha enzyme, ADP-Glo luminescence, 60 min; hits give low values; max response, %; hit rate 1.2% among 330,000; active = max response of -50% or lower; inconclusive = between -30% and -50%; inactive = -30% or higher; note: value at the top dose of about 77 µM; % is set by controls: 0 for no effect and ±100 for the full control effect
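ADP-Glo luminescence end-point after a 60 min room-temperature kinase reaction. PI5P4Kalpha and substrate in HEPES pH 7.4 buffer with EGTA, 0.1% CHAPS and 5% DMSO; ATP at 5 microM final.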
L3MBTL1 inh: L3MBTL1 (human) inhibition; Q9Y468; AlphaScreen L3MBTL1–H3K9me1 peptide binding; Potency, µM (highest dose often 57.1 µM), without a hit: top-dose activity, negative = inhibition, usual class: inhibitors; hit rate 0.66% among 230,000; AID 485360; note: potency is the fitted concentration of half-maximal effect; % is set by controls: 0 for no effect and ±100 for the full control effect; nearly all actives have a fitted effect of over 60% in size
Target sequence (Q9Y468 whole entry, looked up): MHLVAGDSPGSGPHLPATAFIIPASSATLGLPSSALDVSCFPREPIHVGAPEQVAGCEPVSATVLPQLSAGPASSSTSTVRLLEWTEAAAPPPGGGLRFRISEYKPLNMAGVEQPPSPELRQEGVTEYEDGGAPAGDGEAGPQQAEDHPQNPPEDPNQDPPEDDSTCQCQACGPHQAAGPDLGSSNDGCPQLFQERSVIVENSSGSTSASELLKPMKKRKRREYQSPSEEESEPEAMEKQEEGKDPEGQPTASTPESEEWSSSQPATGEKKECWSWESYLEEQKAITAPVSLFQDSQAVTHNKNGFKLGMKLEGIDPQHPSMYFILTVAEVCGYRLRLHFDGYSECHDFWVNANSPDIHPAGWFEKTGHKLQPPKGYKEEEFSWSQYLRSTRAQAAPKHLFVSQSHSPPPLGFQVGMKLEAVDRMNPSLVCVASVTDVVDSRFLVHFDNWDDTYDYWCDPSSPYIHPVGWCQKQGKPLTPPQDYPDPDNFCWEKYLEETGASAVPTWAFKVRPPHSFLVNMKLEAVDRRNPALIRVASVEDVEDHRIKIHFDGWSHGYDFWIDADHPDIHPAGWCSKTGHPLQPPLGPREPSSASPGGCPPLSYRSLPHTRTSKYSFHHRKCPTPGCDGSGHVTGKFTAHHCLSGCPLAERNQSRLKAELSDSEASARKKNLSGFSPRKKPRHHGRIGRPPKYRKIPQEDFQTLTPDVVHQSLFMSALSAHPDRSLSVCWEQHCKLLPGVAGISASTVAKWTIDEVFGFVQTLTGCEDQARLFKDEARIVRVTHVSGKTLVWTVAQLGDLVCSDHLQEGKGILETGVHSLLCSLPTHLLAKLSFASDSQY
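Read-out is AlphaScreen signal from streptavidin donor and nickel chelate acceptor beads (10 ug/mL final each) bridging L3MBTL1 (50 nM) and biotinylated K9-monomethylated H3(1-15) peptide (75 nM), after 30 min compound exposure at room temperature.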
BAZ2B inh: BAZ2B (human) inhibition. AID 504333. Q9UIF8. Potency, µM (top dose mostly 114 µM), without a hit: at the top dose activity change, negative = inhibition, most hits filed as inhibitors. hit rate 4.4% among 360,000. AlphaScreen BAZ2B-H3K14Ac peptide displacement; note: potency is the fitted concentration of half-maximal effect; % is set by controls: 0 for no effect and ±100 for the full control effect; nearly all actives have a fitted effect of over 60% in size
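AlphaScreen luminescence quantifies BAZ2B engagement of H3K14Ac peptide; the protein and biotinylated peptide are both at 50 nM final, buffer PBS pH 7.4 with 0.01% Tween-20, all steps at room temperature.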
JMJD2E inh: inhibitors of human JMJD2E histone demethylase. B2RXH2. hit rate 1.6% among 230,000. Potency, µM (titrated, usually from 57.1 µM), for the others: top-dose activity change, negative = inhibition, hits mostly inhibitors. JMJD2E catalytic domain, FDH-coupled NADH fluorescence (FDH is formaldehyde dehydrogenase); active = well fitted inhibition curve with a large enough effect, not every such curve was filed as active; inconclusive = small, poorly fitted or top-dose-only effect, or another doubt; inactive = no such curve, though single readings can be large or run the other way;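 note: potency is the fitted concentration of half-maximal effect; 0% = wells with enzyme and -100% = buffer wells without enzyme; nearly all actives have a fitted effect of over 50% in size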
JMJD2A Tudor: inhibitors of human JMJD2A Tudor domain; AlphaScreen JMJD2A-Tudor / H3K4me3 peptide binding; Potency, µM (titrated, usually from 114 µM), without a hit: at the highest dose activity change, negative = inhibition, most hits filed as inhibitors; hit rate 4.4% among 390,000; note: potency is the fitted concentration of half-maximal effect; % is set by controls: 0 for no effect and ±100 for the full control effect; nearly all actives have a fitted effect of over 50% in size
HP1b binding inh: inhibitors of HP1-beta chromodomain binding to methylated histone tails; Potency, µM (series often up to 114 µM), inactives show at the top dose activity change, negative = inhibition, most hits filed as inhibitors; AID 540317; P83916; AlphaScreen HP1-beta / biotin-H3K9me3 peptide binding; hit rate 0.56% among 390,000; note: potency is the fitted concentration of half-maximal effect; nearly all actives have a fitted effect of over 70% in size
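Compound inhibition of the preformed complex between 50 nM HP1-beta and 50 nM biotinylated H3K9me3 peptide was read by AlphaScreen. Buffer was PBS pH 7.4 with 0.01% Tween-20. Incubations ran 30 min at room temperature, with 10 ug/mL donor/acceptor beads.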
Starred values were filed as active, the others as inactive; [ ] = dose if it differs, or a comment. Unless noted, calls come from the whole dose curve; as a rule, active = well fitted inhibition curve with a large enough effect; inconclusive = small, poorly fitted or top-dose-only effect; inactive = no such curve, though single readings can be large or run the other way.

How did COc1ccc(C(=O)CN2CCN(c3ccc(F)cc3)CC2)cc1OC do in these assays?
PI5P4Ka inh: -7; L3MBTL1 inh: 3%; BAZ2B inh: -7%; JMJD2E inh: 3%; JMJD2A Tudor: -24%; HP1b binding inh: 31%

Results for CCn1c(CNC(=O)C23CC4CC(CC(C4)C2)C3)nnc1SCC(=O)Nc1ccc(F)cc1 ?
BAZ2B inh: -3%; JMJD2A Tudor: 1%; HP1b binding inh: 50%

What do the screens show for `CCOCCCNc1nc(=S)[nH]c2cc(OC)c(OC)cc12`?
PI5P4Ka inh: 2; L3MBTL1 inh: -4%; BAZ2B inh: inconclusive; JMJD2E inh: -4%; JMJD2A Tudor: inconclusive; HP1b binding inh: 25%

What do the screens show for `COc1ccc(OC)c(CNC(=O)NCc2noc3ccc(C)cc23)c1`?
BAZ2B inh: 5%; JMJD2A Tudor: 6%; HP1b binding inh: 59%

What do the screens show for `COc1ccccc1C(CCNCc1ccc(N(C)C)cc1)c1ccc(OC(C)C)cc1` (stereo unspecified)?
PI5P4Ka inh: -6; BAZ2B inh: 10µM*; JMJD2A Tudor: 13µM*; HP1b binding inh: inconclusive

Results for CCOC(=O)/C=C/CCC/C=C/C(=O)c1ccccc1 ?
JMJD2E inh: -6%

Results for Cc1nc(CCN2C(=O)c3ccccc3C2=O)n[nH]1 ?
PI5P4Ka inh: inconclusive; BAZ2B inh: inconclusive; JMJD2E inh: 8%; JMJD2A Tudor: 25µM*; HP1b binding inh: -9%

Results for Cc1nn(-c2ccccn2)c2c1C(c1c(F)cccc1Cl)C1=C(N2)c2ccccc2C1=O (stereo unspecified) ?
L3MBTL1 inh: -13%; BAZ2B inh: 8.9µM*; JMJD2E inh: -25%

What do the screens show for `CCCCc1ccc(NC(=O)CSc2nc3ccccc3nc2N2CCCCC2)cc1`?
BAZ2B inh: 6%; JMJD2A Tudor: 19%; HP1b binding inh: 68%

Results for COc1ccc(C(CCNCc2ccc(N(C)C)cc2)C(C)C)cc1 (stereo unspecified) ?
PI5P4Ka inh: 2; L3MBTL1 inh: inconclusive; BAZ2B inh: 25µM*; JMJD2E inh: -20%; JMJD2A Tudor: 32µM*; HP1b binding inh: inconclusive

How did O=C(CNC(=O)c1ccccc1)N=Nc1c(O)[nH]c2ccc(Br)cc12 do in these assays?
PI5P4Ka inh: 3; BAZ2B inh: -36%; JMJD2A Tudor: -6%; HP1b binding inh: 109%

How did C=CCc1ccccc1Oc1cc(OC)nc(N)n1 do in these assays?
PI5P4Ka inh: 0; L3MBTL1 inh: 6%; BAZ2B inh: 4%; JMJD2A Tudor: -12%; HP1b binding inh: 35%

How did Cc1ccc(-c2nn3c(C)nnc3s2)cc1NC(=O)c1ccc(-c2ccc(Cl)cc2Cl)o1 do in these assays?
L3MBTL1 inh: 7%; BAZ2B inh: inconclusive; JMJD2E inh: inconclusive; JMJD2A Tudor: 63µM*; HP1b binding inh: 20%

What do the screens show for `CC1CN(C(=O)CCC(=O)NCc2ccccn2)c2ccccc2O1` (stereo unspecified)?
PI5P4Ka inh: 0; L3MBTL1 inh: 48%; BAZ2B inh: 25%; JMJD2A Tudor: -13%; HP1b binding inh: 42%

What do the screens show for `O=S(=O)(c1ccc(-c2csc(=Nc3ccc(F)cc3)n2CCCCCCO)cc1)N1CCCC1`?
BAZ2B inh: inconclusive; JMJD2A Tudor: 40µM*; HP1b binding inh: inconclusive

Results for CCc1c(C)n([O-])c2c([n+]1=O)CCC2 ?
PI5P4Ka inh: 12; L3MBTL1 inh: 8%; BAZ2B inh: 1%; JMJD2E inh: 1%; JMJD2A Tudor: -19%; HP1b binding inh: 39%

How did COc1ccc(C2=CC3=C(Br)C(=O)C(C)(O)C(=O)C3=CO2)cc1 (stereo unspecified) do in these assays?
PI5P4Ka inh: -83*; BAZ2B inh: -36%; JMJD2E inh: 2%; JMJD2A Tudor: inconclusive; HP1b binding inh: -21%

How did CCc1ccc(C=C2SC(=S)N(CCCC(=O)Nc3ccc(C(=O)O)cc3)C2=O)cc1 do in these assays?
PI5P4Ka inh: 6

Results for COc1ccc(-c2n[nH]c(=S)n2-c2ccccc2C)cc1OC ?
PI5P4Ka inh: -8; L3MBTL1 inh: -3%; BAZ2B inh: -20%; JMJD2A Tudor: 11µM*; HP1b binding inh: 33%

What do the screens show for `O=C(CC(=O)c1ccccc1)c1ccccc1`?
PI5P4Ka inh: 18; JMJD2E inh: inconclusive; JMJD2A Tudor: 161%; HP1b binding inh: 285%

What do the screens show for `Cc1ccc(C(=O)O/N=C(\N)c2ccccn2)c(Cl)c1`?
PI5P4Ka inh: -62*; L3MBTL1 inh: -1%; BAZ2B inh: 7%; JMJD2A Tudor: 8%; HP1b binding inh: 37%

What do the screens show for `Cc1ccc(OCCN2CCNCC2)c([N+](=O)[O-])c1`?
PI5P4Ka inh: -4; L3MBTL1 inh: -1%; BAZ2B inh: 56µM*; JMJD2E inh: inconclusive; JMJD2A Tudor: 40µM*; HP1b binding inh: -7%

What do the screens show for `CCc1ccc(-n2c(=O)c3cccnc3n2CC(=O)Nc2cc(F)ccc2F)cc1`?
BAZ2B inh: 8%; JMJD2A Tudor: 21%; HP1b binding inh: 44%

What do the screens show for `CCN(CCNC(=O)C1CCN(Cc2nc(-c3cccc(Cl)c3)oc2C)CC1)c1ccccc1`?
PI5P4Ka inh: 27; L3MBTL1 inh: -40%; BAZ2B inh: 40µM*; JMJD2E inh: inconclusive; JMJD2A Tudor: 40µM*; HP1b binding inh: inconclusive

What do the screens show for `Cc1c(CBr)[n+](=O)c2c(n1[O-])C(Br)CCC2Br` (stereo unspecified)?
PI5P4Ka inh: -29; L3MBTL1 inh: -5%; BAZ2B inh: 28µM*; JMJD2E inh: 28µM*; JMJD2A Tudor: 20µM*; HP1b binding inh: -26%

How did Cc1nc(-c2ccccc2)sc1-c1n[nH]c(=S)n1C do in these assays?
L3MBTL1 inh: -5%; BAZ2B inh: 79µM*; JMJD2E inh: inconclusive; JMJD2A Tudor: 10µM*; HP1b binding inh: 12%

Results for Cc1cc(OCC[N+]2(C)CCCCC2)nc2ccccc12 ?
PI5P4Ka inh: 3; BAZ2B inh: -11%; JMJD2E inh: 2%; JMJD2A Tudor: 40µM*; HP1b binding inh: -19%

What do the screens show for `C/C(=C\C(=O)c1ccccc1)Nc1ccc(O)cc1`?
PI5P4Ka inh: -2; BAZ2B inh: inconclusive; JMJD2E inh: -29%; JMJD2A Tudor: inconclusive; HP1b binding inh: -36%

How did Cc1c(CC(=O)O)c(=O)oc2c(C)c(OCc3ccccc3Br)ccc12 do in these assays?
PI5P4Ka inh: 2; BAZ2B inh: 50µM*; JMJD2A Tudor: inconclusive; HP1b binding inh: 27%
